Experimental data from PubChem BioAssay (NCI).
Where “and” joins values, the source holds several entries; their conditions need not be identical. Equal entries are not always repeated. The panel holds about 83,000 compounds, 20% with a hit somewhere; the sample as a whole holds those more often.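 Results are percent growth after 48 hours of single-concentration exposure. 100 means growth as in untreated cells, lower positive values show inhibition; negative values down to -100 show cell death.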 Some compounds were tested as several samples or in several runs, with calls that do not always agree. Calls of active or inactive are those of the source. The calls were made as follows: active = growth percent below 10; inactive = the rest.

Experiments:
Assay in all cases: NCI-60 one-dose screen, 48 h (100 = growth as untreated, 0 = no growth, -100 = all killed)
Settings in all cases: 10 µM unless noted
[1] = system: NCI-H23 lung
[2] = system: NCI-H226 lung
[3] = system: NCI-H322M lung
[4] = system: HOP-62 NSCLC
[5] = system: NCI-H460 lung
[6] = system: HOP-92 NSCLC
[7] = system: NCI-H522 lung
[8] = system: A549/ATCC NSCLC
[9] = system: 786-0 renal
[10] = system: COLO 205 colon

CN1CCN(c2ccc3nc(-c4c(N)c5c(F)cccc5[nH]c4=O)[nH]c3c2)CC1
growth [1]: 27.9% (inactive) and 34.1% (inactive)
growth [2]: 54.8% (inactive) and 71.3% (inactive)
growth [3]: 52.4% (inactive) and 61.6% (inactive)
growth [4]: 23.4% (inactive) and 24.6% (inactive)
growth [5]: 6.56% (active) and 7.99% (active)
growth [6]: 43.9% (inactive) and 44.5% (inactive)
growth [7]: 18.5% (inactive) and 53.8% (inactive)
growth [8]: 12.9% (inactive) and 22.3% (inactive)
growth [9]: 38.1% (inactive) and 24.8% (inactive)
growth [10]: 5.09% (active) and 26.8% (inactive)

COc1ccccc1NC(=O)OCC#CCOC(=O)Nc1ccccc1OC
growth [1]: 101% (inactive) and 95.5% (inactive)
growth [2]: 97.8% (inactive) and 90.5% (inactive)
growth [3]: 112% (inactive) and 98.4% (inactive)
growth [4]: 102% (inactive) and 91.8% (inactive)
growth [5]: 110% (inactive) and 94.7% (inactive)
growth [6]: 83.1% (inactive)
growth [7]: 80.2% (inactive) and 76.8% (inactive)
growth [8]: 101% (inactive) and 87% (inactive)
growth [9]: 108% (inactive) and 88.2% (inactive)
growth [10]: 107% (inactive) and 120% (inactive)

O=C(O)C1(C(=O)O)CCC1.[NH2-].[NH2-].[Pt+2]
growth [1]: 104% (inactive) and 87.6% (inactive)
growth [2]: 99% (inactive) and 98.5% (inactive)
growth [3]: 99.9% (inactive) and 110% (inactive)
growth [4]: 98.2% (inactive) and 105% (inactive)
growth [5]: 116% (inactive) and 92.4% (inactive)
growth [6]: 70.1% (inactive)
growth [7]: 98.3% (inactive) and 76.1% (inactive)
growth [8]: 99.3% (inactive) and 97.5% (inactive)
growth [9]: 101% (inactive) and 98.7% (inactive)
growth [10]: 106% (inactive) and 115% (inactive)

Cc1cc(N=Nc2ccc(C)c(N=Nc3cc(C)c(N)cc3N)c2)c(N)cc1N
growth [1]: 89.5% (inactive) and 78.4% (inactive)
growth [2]: 87.5% (inactive) and 95.3% (inactive)
growth [3]: 92% (inactive) and 91% (inactive)
growth [4]: 60.6% (inactive) and 80.8% (inactive)
growth [5]: 97.4% (inactive) and 93.2% (inactive)
growth [6]: 66.2% (inactive)
growth [7]: 89.9% (inactive) and 54.9% (inactive)
growth [8]: 95.2% (inactive) and 81% (inactive)
growth [9]: 94.5% (inactive) and 102% (inactive)
growth [10]: 92.5% (inactive) and 81.2% (inactive)

O=C(c1ccc(Cl)cc1)C(NCCO)c1ccc(Cl)cc1 (stereo not given)
growth [1]: 90.7% (inactive) and 90.4% (inactive)
growth [2]: 93.2% (inactive) and 106% (inactive)
growth [3]: 86.4% (inactive) and 93.6% (inactive)
growth [4]: 87.5% (inactive)
growth [5]: 100% (inactive) and 114% (inactive)
growth [6]: 72.9% (inactive) and 89.4% (inactive)
growth [7]: 92.8% (inactive) and 89.3% (inactive)
growth [8]: 96.8% (inactive) and 93.8% (inactive)
growth [9]: 97.8% (inactive) and 93.3% (inactive)
growth [10]: 112% (inactive) and 122% (inactive)

CC1CCCC(=O)O1 (stereo not given)
growth [1]: 104% (inactive) and 97.1% (inactive)
growth [2]: 93.3% (inactive) and 101% (inactive)
growth [3]: 106% (inactive)
growth [4]: 94.3% (inactive) and 96.5% (inactive)
growth [5]: 104% (inactive) and 112% (inactive)
growth [6]: 91.8% (inactive)
growth [7]: 86.3% (inactive) and 104% (inactive)
growth [8]: 108% (inactive) and 97.9% (inactive)
growth [9]: 92.6% (inactive) and 93.3% (inactive)
growth [10]: 107% (inactive) and 122% (inactive)

O=[N+]([O-])c1ccc(-n2[nH]nnc2=S)cc1
growth [1]: 98.5% (inactive)
growth [2]: 107% (inactive)
growth [3]: 92.8% (inactive)
growth [4]: 102% (inactive)
growth [5]: 110% (inactive)
growth [6]: 102% (inactive)
growth [7]: 91.3% (inactive)
growth [8]: 102% (inactive)
growth [9]: 106% (inactive)
growth [10]: 100% (inactive)

O=C(O)CN(CCN(CC(=O)O)CC(=O)O)CCN(CC(=O)O)CC(=O)O
growth [1]: -19% (active) and 104% (inactive) and 110% (inactive)
growth [2]: 15.7% (inactive) and 98.6% (inactive) and 90.3% (inactive)
growth [3]: -3.44% (active) and 107% (inactive) and 116% (inactive)
growth [4]: -75.5% (active) and 97.4% (inactive) and 99.5% (inactive)
growth [5]: -51.4% (active) and 119% (inactive)
growth [6]: 103% (inactive) and 102% (inactive)
growth [7]: -27.9% (active) and 107% (inactive) and 88.5% (inactive)
growth [8]: -85.5% (active) and 106% (inactive) and 98.9% (inactive)
growth [9]: -20.3% (active) and 102% (inactive) and 105% (inactive)
growth [10]: 23% (inactive) and 91.5% (inactive) and 104% (inactive)

NC(=S)N/N=C(\c1ccc(Br)cc1)C1CC1
growth [1]: 94.2% (inactive) and 87.9% (inactive)
growth [2]: 96.7% (inactive) and 87.6% (inactive)
growth [3]: 101% (inactive) and 83.7% (inactive)
growth [4]: 96.4% (inactive) and 87% (inactive)
growth [5]: 104% (inactive) and 102% (inactive)
growth [6]: 83.2% (inactive) and 92.7% (inactive)
growth [7]: 98.9% (inactive)
growth [8]: 103% (inactive)
growth [9]: 113% (inactive) and 106% (inactive)
growth [10]: 98.4% (inactive) and 94.5% (inactive)

COC(=O)/C=C/c1cc(O)c2c(c1)C(C(=O)OC)C(c1ccc(O)c(O)c1)O2 (stereo not given)
growth [1]: 30.8% (inactive) and 27.3% (inactive)
growth [2]: 57.1% (inactive) and 39.7% (inactive)
growth [3]: 72.7% (inactive) and 55.8% (inactive)
growth [4]: 45.8% (inactive) and 37.5% (inactive)
growth [5]: 28% (inactive) and 17.7% (inactive)
growth [6]: 16.5% (inactive) and -0.331% (active)
growth [7]: 1.09% (active) and 0.933% (active)
growth [8]: 31.5% (inactive) and 20.3% (inactive)
growth [9]: 17% (inactive) and 15% (inactive)
growth [10]: 58.5% (inactive) and 41% (inactive)

O=C(CN1CCN(c2cc3c(cc2F)c(=O)c(C(=O)O)cn3C2CC2)CC1)Nc1ccc(Cl)cc1
growth [1]: 94.5% (inactive) and 87.5% (inactive)
growth [2]: 80.1% (inactive) and 96.7% (inactive)
growth [3]: 53.8% (inactive) and 56% (inactive)
growth [4]: 71.7% (inactive) and 100% (inactive)
growth [5]: 88% (inactive) and 90.1% (inactive)
growth [6]: 78.9% (inactive) and 87.2% (inactive)
growth [7]: -13.7% (active) and 83.5% (inactive)
growth [8]: 69.2% (inactive) and 86.8% (inactive)
growth [9]: 70.1% (inactive) and 83.8% (inactive)
growth [10]: 99.9% (inactive) and 109% (inactive)

CC(C)N=c1cc2n(-c3ccc(Cl)cc3)c3ccccc3nc-2cc1Nc1ccc(Cl)cc1
growth [1]: -15.1% (active) and -62% (active) and -35.6% (active)
growth [2]: 35.8% (inactive) and 20.1% (inactive) and -21.7% (active)
growth [3]: 26.9% (inactive) and -13.2% (active) and -0.542% (active)
growth [4]: 55.8% (inactive) and 73.1% (inactive) and 42.9% (inactive)
growth [5]: 13.1% (inactive) and 13.2% (inactive) and -4.66% (active)
growth [6]: -2.5% (active) and -0.497% (active)
growth [7]: 9.58% (active) and -31.8% (active)
growth [8]: 20.2% (inactive) and 43.3% (inactive) and 16.1% (inactive)
growth [9]: 24.7% (inactive) and 9.68% (active) and -18.8% (active)
growth [10]: -7.57% (active) and -28.7% (active)

Cn1c(=O)c2[nH]c(CCCCCCCCc3nc4ccccc4[nH]3)nc2n(C)c1=O
growth [1]: 47.4% (inactive) and 55.2% (inactive)
growth [2]: 58.1% (inactive) and 66.3% (inactive)
growth [3]: 87.3% (inactive) and 99.6% (inactive)
growth [4]: 57% (inactive) and 49.2% (inactive)
growth [5]: 68.4% (inactive) and 73.6% (inactive)
growth [6]: 60.4% (inactive)
growth [7]: 72.8% (inactive)
growth [8]: 67.4% (inactive) and 70.1% (inactive)
growth [9]: 73.1% (inactive) and 75.1% (inactive)
growth [10]: 88% (inactive) and 99.6% (inactive)

c1ccc2c(CC3=NCCN3)cccc2c1
growth [1]: 96.3% (inactive) and 98.5% (inactive)
growth [2]: 91.4% (inactive) and 100% (inactive)
growth [3]: 98.1% (inactive) and 115% (inactive)
growth [4]: 112% (inactive) and 98.8% (inactive)
growth [5]: 108% (inactive) and 105% (inactive)
growth [6]: 82.3% (inactive) and 87.7% (inactive)
growth [7]: 103% (inactive) and 90% (inactive)
growth [8]: 97.6% (inactive) and 93.8% (inactive)
growth [9]: 98.3% (inactive) and 99.9% (inactive)
growth [10]: 113% (inactive) and 112% (inactive)
